# Test results: PubChem BioAssay AID1917 (Vanderbilt High Throughput Screening Facility, 2009)
# The campaign covered roughly 3,000 compounds. About 1,600 (53%) were called active. Inconclusive results (about 10%) are left out. The set was probably picked from earlier hits. The list is a sample of the results. Unmarked numbers belong to inactive results.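 How the source made its calls: active means Flux at 10 µM at least 3 SD below or above vehicle control mean in one or both replicates; inconclusive means no clear call, values can overlap the other calls; inactive means the rest.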
# Molecular target: ATP-sensitive inward rectifier potassium channel 1 (Homo sapiens) (UniProt P48048)
# Sequence (P48048 whole entry, looked up): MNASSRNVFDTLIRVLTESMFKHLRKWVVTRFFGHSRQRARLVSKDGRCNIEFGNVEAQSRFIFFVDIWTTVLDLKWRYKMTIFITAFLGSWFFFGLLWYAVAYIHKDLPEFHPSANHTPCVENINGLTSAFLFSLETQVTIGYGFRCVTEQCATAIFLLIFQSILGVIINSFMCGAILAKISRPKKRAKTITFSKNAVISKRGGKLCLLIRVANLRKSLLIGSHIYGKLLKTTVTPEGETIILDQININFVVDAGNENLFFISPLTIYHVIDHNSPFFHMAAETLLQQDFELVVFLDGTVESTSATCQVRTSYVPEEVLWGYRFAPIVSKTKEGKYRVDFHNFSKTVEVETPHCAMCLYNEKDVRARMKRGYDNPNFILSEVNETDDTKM
# Assay: retested modulators of human Kir1.1 channel – cell-based, thallium flux, duplicate, resupplied hits, confirmation (AID 1917)
# Settings: ROMK thallium flux, fluorescence ratio; at 10 µM; hits give low values
row,SMILES,normalized thallium flux (F/F0 slope)
1,Cc1ccc(C)c(NC(=O)CSc2nc3c(oc4ccccc43)c(=O)n2-c2ccccc2)c1,0.077
2,COc1ccc(C(=O)OCC(=O)c2ccc(C)c(S(=O)(=O)N3CCOCC3)c2)cc1OC,0.0776
3,COc1ccc([N+](=O)[O-])cc1N(CC(O)CN(CC(C)C)CC(C)C)S(=O)(=O)c1ccc(C)cc1 (configuration not stated),0.0621 (active)
4,Cc1cc(NC(=O)/C=C/C(=O)N(c2ccccc2C)C(C(=O)NC2CCCC2)c2ccc(F)cc2)no1 (configuration not stated),0.0543 (active)
5,CC1=C(C(=O)OCc2ccccc2)C(c2ccco2)n2ncnc2N1 (configuration not stated),0.0737
6,CSc1cccc(NC(=S)N(Cc2ccccc2)Cc2ccccn2)c1,0.0791
7,O=C(CCN1CCc2ccccc2C(O)(c2ccccc2)C1)c1ccc2c(c1)OCCO2 (configuration not stated),0.0602 (active)
8,CCOc1ccccc1C1C(C(=O)OC)=CN(C)C=C1C(=O)OC,0.0653 (active)
9,COc1cc2c(cc1OC)C(/C=C/c1ccco1)=NCC2,0.0485 (active)
10,Fc1ccc2[nH]c3c(N4CCSCC4)ncnc3c2c1,0.0617 (active)
11,Cc1ccc(S(=O)(=O)C2(S(=O)(=O)c3ccc(C)cc3)CCCC2)cc1,0.0776
12,O=C(/C=C/Sc1ncn[nH]1)c1ccc(Cl)cc1,0.0389 (active)
13,Cc1cc(Br)ccc1NC(=O)c1cnc(N2CCN(c3ccccn3)CC2)c2ccccc12,0.0609 (active)
14,COc1ccc(Cc2nc(-c3ccccn3)no2)cc1OC,0.0708
15,COc1ccccc1-n1c(C)nc2cc(C(=O)NCc3ccc4c(c3)OCO4)ccc21,0.0924
16,CN(NC(=O)c1ccccc1F)c1nc(C(F)(F)F)nc2ccccc12,0.0894
17,O=C(/C=C/c1ccc(Cl)cc1Cl)c1cccnc1,0.0511 (active)
18,CCn1c(/C=C/Nc2ccccc2)[n+](CC)c2ccc(C(=O)OCC(F)(F)F)cc21,0.0522 (active)
19,CC(C)CN(CC(C)C)CC(O)CN(c1ccccc1)S(=O)(=O)c1ccccc1[N+](=O)[O-] (configuration not stated),0.0763
20,O=C1C(=O)N(c2ccccc2)c2ccccc21,0.0906
21,CCN1C(=O)/C(=C2/Sc3ccccc3N2CCCS(=O)(=O)O)SC1=S,0.0827
22,COCCNC(=O)/C(C#N)=C/c1cccc(OCc2ccccc2)c1,0.042 (active)
23,Cc1cc2cc(CN(Cc3cccs3)Cc3nnnn3CC3CCCO3)c(=O)[nH]c2cc1C (configuration not stated),0.0575 (active)

row,SMILES,normalized thallium flux (F/F0 slope)
1,CS(=O)(=O)c1ccc(Cl)c(NC(=O)Nc2ccccc2)c1,0.0706
2,O=C(CN1C(=O)NC2(CCCCC2)C1=O)NCCC1=CCCCC1,0.0839
3,COc1ccc(-c2[nH]ncc2CN(C)Cc2c(C)n[nH]c2C)c(OC)c1,0.0773
4,CCC(C)(C)n1nnnc1C(c1cccs1)N1CCN(c2nc3ccccc3s2)CC1 (configuration not stated),0.0713
5,O=C(Nc1ccc(N2CCOCC2)cc1)c1ccc(-c2ccccc2[N+](=O)[O-])o1,0.108 (active)
6,COC(=O)Cn1cc(/C=C/[N+](=O)[O-])c2ccccc21,0.0436 (active)
7,CC1(C)CCSC(/C=C/c2ccccc2)=N1,0.0442 (active)
8,C=CCOc1cccc(CNn2cn[nH]c2=S)c1,0.0819
9,CCCCc1nc(NCCN)c(C#N)c2c1CSC(C)(C)C2,0.0552 (active)
10,COC(=O)C[n+]1cccc2ccccc21,0.0529 (active)
11,CC(=O)Nc1cccc(OCC(=O)/C=C2\N(C)c3ccccc3C2(C)C)c1,0.0622 (active)
12,N=c1n(CCc2ccccc2)c2ccccc2n1Cc1ccccc1F,0.0479 (active)
13,CC(C(=O)NC1CCCC1)N(c1ccc(Oc2ccccc2)cc1)S(C)(=O)=O (configuration not stated),0.061 (active)
14,O=C1COc2ccc(NC(=O)N3CCN(c4ccc(F)cc4)CC3)cc2N1,0.0765
15,O=C(Nc1ccccc1-c1ccccc1)c1cccs1,0.0658 (active)
16,CCCCCCCCCCOC(=O)C[N+](C)(C)CC1CCCCC1O (configuration not stated),0.0597 (active)
17,O=[N+]([O-])c1ccc(N=Cc2c(O)ccc3ccccc23)cc1,0.064 (active)
18,CNc1nccc(-c2ccc(Cl)cc2)c1C#N,0.0744
19,CC(NCc1ccccc1OC1CCCC1)c1ccccc1 (configuration not stated),0.0563 (active)
20,CCCS(=O)(=O)N1CCC(C(=O)NCCCN(C)Cc2ccccc2)CC1,0.0759
21,Cc1cccn2c(=O)c3cc(C(=O)N4COCC4(C)C)n(C)c3nc12,0.0444 (active)
22,O=C(Cc1ccccc1Cl)N1CCN(c2ccccn2)CC1,0.0716
23,CC(C)(C)CC(C)(C)NCC(O)COCCOc1ccc(Br)cc1 (configuration not stated),0.0489 (active)

row,SMILES,normalized thallium flux (F/F0 slope)
1,CCC(c1nnnn1C1CCCC1)N(Cc1cccs1)Cc1cc2cccc(C)c2[nH]c1=O (configuration not stated),0.0635 (active)
2,c1ccc2c(c1)CSc1sccc1C2=C1CCNCC1,0.0498 (active)
3,COc1ccc(Br)cc1C(=O)Nc1cccc(C)c1C,0.0855
4,COc1ccccc1-n1c(=S)[nH]c2c(sc(=S)n2-c2ccc(C)cc2C)c1=O,0.0774
5,CCOC(=O)Cc1csc(NC(=O)CSc2ccc(Br)cc2)n1,0.0659 (active)
6,Cc1ccc(CNC(=O)CC2Sc3ccccc3NC2=O)cc1 (configuration not stated),0.086
7,COc1ccccc1N1CCN(CCCCOc2ccc(F)cc2)CC1,0.0581 (active)
8,O=[N+]([O-])c1cc(Cl)cc(/C=N/NC(=S)Nc2cc(S(=O)(=O)N3CCOCC3)ccc2Cl)c1O,0.0856
9,Cc1ccc(N2C(=O)C3CC3C2=O)cc1 (configuration not stated),0.0794
10,N#C/C(=C/c1cccc([N+](=O)[O-])c1)c1nnc2n1CCCCC2,0.0362 (active)
11,O=C(CN1CCCCCC1)NCCN1C(=O)S/C(=C\c2ccccc2Cl)C1=O,0.0525 (active)
12,O=C(O)c1ccc2c(c1)C(=O)N(c1ccc(/C=C/C(=O)c3ccccc3)cc1)C2=O,0.0504 (active)
13,O=C(NCCc1ccc2c(c1)OCCO2)c1cc2ccccc2o1,0.0628 (active)
14,CCOc1ccc(-n2cnnn2)cc1S(=O)(=O)N1CCC(C)CC1C (configuration not stated),0.0657 (active)
15,COc1ccc(Nc2cc(C)nc(-n3nc(C)cc3C)n2)cc1,0.0854
16,Cc1cc(/C=C2/C(=N)N3C(=NC2=O)SN=C3S(C)(=O)=O)c(C)n1-c1ccccc1,0.0746
17,N#C/C(=C\C1=C(N2CCOCC2)C(=C\c2ccccc2)/CC1)C(=O)Nc1ccccc1F,0.0509 (active)
18,Cc1cccc(Oc2c([N+](=O)[O-])c(=O)n(C)c3ccccc23)c1,0.063 (active)
19,Cc1cccc(-n2c(SCC(=O)Nc3cccc(S(=O)(=O)NC4=NCCCCC4)c3)nc3ccccc3c2=O)c1C,0.0482 (active)
20,CN(C)/C=C(/C(=O)c1ccc(Cl)c(Cl)c1)c1nnnn1-c1ccccc1,0.0735
21,CCCC(c1nnnn1C(C)(C)C)N1CCN(Cc2ccccc2)CC1 (configuration not stated),0.0716
22,N#Cc1c(N)n(CCOC(=O)c2ccc(Cl)cc2)c2nc3ccccc3nc12,0.0672 (active)
23,Clc1ccc(-n2nnnc2-c2cnc(-c3ccccn3)nc2-c2cccs2)cc1,0.0713

row,SMILES,normalized thallium flux (F/F0 slope)
1,O=C(Cn1nc(CNc2ccc(Cl)cc2)[n+]2c1CCCCC2)c1ccc(Cl)cc1,0.0549 (active)
2,COc1ccc(C2=CC(c3cccc(OC)c3)n3nnnc3N2)cc1 (configuration not stated),0.0704
3,O=C(/C=C/c1ccc(Cl)c([N+](=O)[O-])c1)c1cccnc1,0.0474 (active)
4,O=C(CN1C(=O)NC(Cc2ccccc2)(Cc2ccccc2)C1=O)NCC1CCCCC1,0.056 (active)
5,CC(NC(=O)CC1SC(N)=NC1=O)c1ccccc1 (configuration not stated),0.087
6,CCOC(=O)Cc1csc(SCC(=O)NC(C)C23CC4CC(CC(C4)C2)C3)n1 (configuration not stated),0.0513 (active)
7,O=C(/C=C/c1ccc(Cl)c([N+](=O)[O-])c1)c1ccc(O)cc1,0.0498 (active)
8,Cc1cc(/C=N/NC(N)=O)c(C)n1C1CCCCC1,0.0777
9,CN(C)c1ccc(C=C2C(=O)OC3(CCCC3)OC2=O)cc1,0.0453 (active)
10,N#C/C(=C\c1ccccc1C(F)(F)F)C(=O)Nc1ccccc1F,0.0489 (active)
11,Cn1c(SCC(=O)N2CCCc3ccccc32)nc2ccccc2c1=O,0.0629 (active)
12,COc1ccc(N=Cc2c(O)[nH]c3ccccc23)cc1OC,0.0799
13,Nc1ccccc1SC(C[N+](=O)[O-])c1ccccc1 (configuration not stated),0.0367 (active)
14,CCSc1sc(CC)cc1C=O,0.106 (active)
15,O=C(Nc1cccc(C(F)(F)F)c1)c1ccc(N2CCNCC2)c([N+](=O)[O-])c1,0.0632 (active)
16,C#CCOCCOCCOCCNc1nc(N2CCN(C(=O)[C@H](CCC(=O)O)n3cc(C(N)CO)nn3)CC2)nc(N2CCN(C(=O)[C@H](CCCCN)n3cc(C(N)[C@H](C)CC)nn3)CC2)n1 (some centres not stated),0.0789
17,Cc1nc2ccccc2nc(=O)c1NNc1ccc([N+](=O)[O-])cc1,0.0842
18,CN1CCN(c2ccc(S(=O)(=O)N3CCCCC3)cc2NC(=O)Cc2ccccc2F)CC1,0.0614 (active)
19,CCOC(=O)C1=C(C)N=c2s/c(=C\C(=O)OC)c(=O)n2C1c1ccc(OC)cc1 (configuration not stated),0.0406 (active)
20,N=c1c2c(-c3ccccc3)c(-c3ccccc3)n(Cc3ccccc3)c2ncn1CCCO,0.0532 (active)
21,COc1ccc2[nH]c(=O)c(CNc3ccc(C)c(C)c3)cc2c1,0.0713
22,CC1=CC2=NC(=O)/C(=C/c3coc4ccccc4c3=O)C(=N)N2O1,0.0388 (active)
23,Cc1cccc2cc(CN(Cc3nnnn3Cc3ccccc3)C3CCCC3)c(=O)[nH]c12,0.055 (active)
